For some of these results: Measured potencies and affinities stand elsewhere. Activity calls are given as the source filed them. The rule behind the calls is not given here.
Assay: blockers of polyQ-driven CASP3 activation – cell-based (AID 1583)
Conditions: polyglutamine-induced caspase-3 activation, cell assay; stronger effect = higher value; concentration not given here

SMILES | inhibition [%]
O=C(O)C1=CCNCC1 | 3.63
CCCn1c(=O)c2[nH]c(C3CCCC3)nc2n(CCC)c1=O | 8.56
O=C(O)c1cc(=O)c2ccccc2[nH]1 | -5.47
O=C(O)c1c2ccccc2cc2ccccc12 | -6.04

Assay: yeast 75Q aggregation reduction – 75Q-TubU reporter (AID 1593)
Conditions: Yeast 75Q polyglutamine aggregation reporter

SMILES | score
O=C(O)C1=CCNCC1 | 1.62
CCCn1c(=O)c2[nH]c(C3CCCC3)nc2n(CCC)c1=O | 1.24
O=C(O)c1cc(=O)c2ccccc2[nH]1 | 1.02
O=C(O)c1c2ccccc2cc2ccccc12 | 0.43

Assay: restoration of touch response, mutant HTT neurons – whole organism, C. elegans mechanosensory neurons, N-terminal huntingtin (AID 1599)
Conditions: C. elegans polyQ-huntingtin mechanosensory neurons, stronger effect = higher value

SMILES | rescue above control
O=C(O)C1=CCNCC1 | -1.41
CCCn1c(=O)c2[nH]c(C3CCCC3)nc2n(CCC)c1=O | 18.1
O=C(O)c1cc(=O)c2ccccc2[nH]1 | 12.3
O=C(O)c1c2ccccc2cc2ccccc12 | 12.4

Assay: blockers of cytochrome c efflux from mitochondria – biochemical, purified mitochondria (AID 1603);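 note: mouse liver mitochondria challenged with calcium chloride; signal normalized to the plate average as 100%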
Conditions: stronger effect = lower value

SMILES | cytochrome c release ratio
O=C(O)C1=CCNCC1 | 1.01
CCCn1c(=O)c2[nH]c(C3CCCC3)nc2n(CCC)c1=O | 0.92
O=C(O)c1cc(=O)c2ccccc2[nH]1 | 0.92
O=C(O)c1c2ccccc2cc2ccccc12 | 0.85

Assay: polyglutamine aggregate formation blockers (AID 1604)
Conditions: polyglutamine-induced protein aggregation inhibition assay; stronger effect = higher value; concentration not given here

SMILES | inhibition of aggregation [%]
O=C(O)C1=CCNCC1 | 45.5
CCCn1c(=O)c2[nH]c(C3CCCC3)nc2n(CCC)c1=O | 1.59
O=C(O)c1cc(=O)c2ccccc2[nH]1 | 69.7
O=C(O)c1c2ccccc2cc2ccccc12 | 33.3

Assay: glutamate transport activators, MN-1 cells, MN-1 cell line (AID 1612);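 note: 0% = mean of DMSO vehicle wells on each plate; positive means more glutamate uptake than control and negative means less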
Conditions: MN-1 motor neuron cells, stronger effect = higher value

SMILES | glutamate uptake change [%]
O=C(O)C1=CCNCC1 | 8.29
CCCn1c(=O)c2[nH]c(C3CCCC3)nc2n(CCC)c1=O | -12.9
O=C(O)c1cc(=O)c2ccccc2[nH]1 | -1.73
O=C(O)c1c2ccccc2cc2ccccc12 | 11

Assay: GFP-Q80 aggregate reduction, neuronal-like cells, cell-based, NGF-treated PC12, GFPQ80 (AID 1614);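 note: lower means fewer inclusions and 0 means no inclusions at all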
Conditions: PC12 NGF-treated GFP-polyQ80 inclusion reduction

SMILES | inclusion score
O=C(O)C1=CCNCC1 | 2
CCCn1c(=O)c2[nH]c(C3CCCC3)nc2n(CCC)c1=O | 2
O=C(O)c1cc(=O)c2ccccc2[nH]1 | 2
O=C(O)c1c2ccccc2cc2ccccc12 | 2

Assay: 75Q-TubH aggregate inhibition, S. cerevisiae, yeast (AID 1616)
Conditions: S. cerevisiae 75Q-TubH polyglutamine aggregation suppression; stronger effect = higher value

SMILES | aggregation suppression score
O=C(O)C1=CCNCC1 | 1.29
CCCn1c(=O)c2[nH]c(C3CCCC3)nc2n(CCC)c1=O | 1.32
O=C(O)c1cc(=O)c2ccccc2[nH]1 | 0.981
O=C(O)c1c2ccccc2cc2ccccc12 | 0.249

Assay: compounds altering circadian rhythm period length – cell-based, LOPAC library, luminescence reporter (AID 2774);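 note: values are relative to mean of DMSO wells on each plate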
Conditions: circadian reporter cells, at 7 µM, actives lie on both sides

SMILES | period change
O=C(O)C1=CCCNC1 | 0.125 h (inactive)
CN[C@H](CC(C)C)C(=O)N[C@H]1C(=O)N[C@@H](CC(N)=O)C(=O)N[C@H]2C(=O)N[C@H]3C(=O)N[C@H](C(=O)N[C@H](C(=O)O)c4cc(O)cc(O)c4-c4cc3ccc4O)[C@H](O)c3ccc(c(Cl)c3)Oc3cc2cc(c3O[C@@H]2O[C@H](CO)[C@@H](O)[C@H](O)[C@H]2O[C@H]2C[C@](C)(N)[C@H](O)[C@H](C)O2)Oc2ccc(cc2Cl)[C@H]1O | -0.05 h (inactive)
COc1cccc(OC)c1OCCNCC1COc2ccccc2O1 (centres undefined) | 0.335 h (inactive)
O=C(O)c1cc(=O)c2ccc(Cl)cc2[nH]1 | -0.105 h (inactive)
CC(C)C[C@H]1C(=O)N2CCC[C@H]2[C@]2(O)O[C@](NC(=O)[C@@H]3C=C4c5cccc6[nH]c(Br)c(c56)C[C@H]4N(C)C3)(C(C)C)C(=O)N12 | 0.365 h (inactive)
O=C(O)C1=CCNCC1 | 0.375 h (inactive)
CC(=O)[C@H]1CC[C@H]2[C@@H]3CCC4=CC(=O)CC[C@]4(C)[C@H]3CC[C@]12C | 0.25 h (inactive)
CCCn1c(=O)c2[nH]c(C3CCCC3)nc2n(CCC)c1=O | -0.025 h (inactive)
COc1cc(NS(C)(=O)=O)ccc1Nc1c2ccccc2nc2ccccc12 | -0.215 h (inactive)
O=C(O)c1cc(=O)c2ccccc2[nH]1 | 0.025 h (inactive)

Assay: compounds altering viability of human ES cells (AID 493140);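 note: cells exposed to compounds for four days before counting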
Conditions: human embryonic stem cell survival screen; stronger effect = higher value

SMILES | survival
CN[C@H](CC(C)C)C(=O)N[C@H]1C(=O)N[C@@H](CC(N)=O)C(=O)N[C@H]2C(=O)N[C@H]3C(=O)N[C@H](C(=O)N[C@H](C(=O)O)c4cc(O)cc(O)c4-c4cc3ccc4O)[C@H](O)c3ccc(c(Cl)c3)Oc3cc2cc(c3O[C@@H]2O[C@H](CO)[C@@H](O)[C@H](O)[C@H]2O[C@H]2C[C@](C)(N)[C@H](O)[C@H](C)O2)Oc2ccc(cc2Cl)[C@H]1O | 13.8 (inactive)
C[C@H]1O[C@@H](O[C@H]2[C@@H](O)C[C@H](O[C@H]3[C@@H](O)C[C@H](O[C@H]4CC[C@@]5(C)[C@H](CC[C@@H]6[C@@H]5C[C@@H](O)[C@]5(C)[C@@H](C7=CC(=O)OC7)CC[C@]65O)C4)O[C@@H]3C)O[C@@H]2C)C[C@H](O)[C@@H]1O | 0.667 (inactive)
C[C@H]1C[C@H]2[C@@H]3CCC4=CC(=O)C=C[C@]4(C)[C@@]3(F)[C@@H](O)C[C@]2(C)[C@@]1(O)C(=O)CO | 9.67 (inactive)
C=C(C)[C@@H]1CC[C@]2(C(=O)O)CC[C@]3(C)[C@H](CC[C@@H]4[C@@]5(C)CC[C@H](O)C(C)(C)[C@@H]5CC[C@]43C)[C@@H]12 | 9.75 (inactive)
CC(C)C[C@H]1C(=O)N2CCC[C@H]2[C@]2(O)O[C@](NC(=O)[C@@H]3C=C4c5cccc6[nH]c(Br)c(c56)C[C@H]4N(C)C3)(C(C)C)C(=O)N12 | 29.8 (inactive)
CC(=O)[C@H]1CC[C@H]2[C@@H]3CCC4=CC(=O)CC[C@]4(C)[C@H]3CC[C@]12C | 8.58 (inactive)
C[C@H](CCC(=O)O)[C@H]1CC[C@H]2[C@@H]3[C@H](O)C[C@@H]4C[C@H](O)CC[C@]4(C)[C@H]3CC[C@]12C | 11.7 (inactive)
